Results on 17 compounds are retold here after ChEMBL document CHEMBL1961873, “Compounds: GSK PKIS; Assays: Nanosyn kinase panel” (2012).

Assay [1] deals with Mitogen-activated protein kinase 3 (Homo sapiens) (UniProt P27361). Conditions: at 1 µM.
In assay [2] the target is SRSF protein kinase 3 (Homo sapiens) (UniProt Q9UPE1). To be noted: at 0.1 µM.
The target is the same in assay [3]. Conditions: at 1 µM.
Assay [4] deals with Mitogen-activated protein kinase 14 (Homo sapiens) (UniProt Q16539). To be noted: at 0.1 µM.
The target is the same in assay [5]. To be noted: at 1 µM.
Assay [6] has as its target Mitogen-activated protein kinase 11 (Homo sapiens) (UniProt Q15759). Conditions: at 0.1 µM.
For assay [7] the target is unchanged. To be noted: at 1 µM.
Assay [8] has as its target T1, Mitogen-activated protein kinase 13 (Homo sapiens) (UniProt O15264).
T1 sequence (whole entry): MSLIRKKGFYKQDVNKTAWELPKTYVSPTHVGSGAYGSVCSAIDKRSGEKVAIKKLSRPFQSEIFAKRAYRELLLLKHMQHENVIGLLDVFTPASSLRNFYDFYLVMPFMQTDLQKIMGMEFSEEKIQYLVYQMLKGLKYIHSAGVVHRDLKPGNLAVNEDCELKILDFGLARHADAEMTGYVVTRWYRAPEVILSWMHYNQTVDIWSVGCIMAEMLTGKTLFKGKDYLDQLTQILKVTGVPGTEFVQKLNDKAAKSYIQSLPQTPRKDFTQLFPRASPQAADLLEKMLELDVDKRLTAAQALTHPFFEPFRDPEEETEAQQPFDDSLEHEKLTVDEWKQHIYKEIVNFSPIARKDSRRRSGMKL
Conditions: at 0.1 µM.

For assay [9], the target named is T1, Mitogen-activated protein kinase 13 (Homo sapiens). To be noted: at 1 µM.
In assay [10] the target is T2, Mitogen-activated protein kinase 12 (Homo sapiens) (UniProt P53778).
T2 sequence (whole entry): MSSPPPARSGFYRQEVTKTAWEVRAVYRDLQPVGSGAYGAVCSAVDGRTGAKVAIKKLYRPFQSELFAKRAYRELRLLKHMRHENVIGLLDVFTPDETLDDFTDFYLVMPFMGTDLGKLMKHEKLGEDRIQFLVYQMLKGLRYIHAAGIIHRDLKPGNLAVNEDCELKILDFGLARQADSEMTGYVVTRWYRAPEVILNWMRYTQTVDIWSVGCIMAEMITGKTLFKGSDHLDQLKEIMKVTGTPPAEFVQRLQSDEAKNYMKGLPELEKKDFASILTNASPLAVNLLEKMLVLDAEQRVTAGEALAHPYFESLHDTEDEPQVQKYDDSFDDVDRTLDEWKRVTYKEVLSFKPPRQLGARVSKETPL
Conditions: at 0.1 µM.

Sequence of SRSF protein kinase 3 (Homo sapiens) (Q9UPE1 whole entry): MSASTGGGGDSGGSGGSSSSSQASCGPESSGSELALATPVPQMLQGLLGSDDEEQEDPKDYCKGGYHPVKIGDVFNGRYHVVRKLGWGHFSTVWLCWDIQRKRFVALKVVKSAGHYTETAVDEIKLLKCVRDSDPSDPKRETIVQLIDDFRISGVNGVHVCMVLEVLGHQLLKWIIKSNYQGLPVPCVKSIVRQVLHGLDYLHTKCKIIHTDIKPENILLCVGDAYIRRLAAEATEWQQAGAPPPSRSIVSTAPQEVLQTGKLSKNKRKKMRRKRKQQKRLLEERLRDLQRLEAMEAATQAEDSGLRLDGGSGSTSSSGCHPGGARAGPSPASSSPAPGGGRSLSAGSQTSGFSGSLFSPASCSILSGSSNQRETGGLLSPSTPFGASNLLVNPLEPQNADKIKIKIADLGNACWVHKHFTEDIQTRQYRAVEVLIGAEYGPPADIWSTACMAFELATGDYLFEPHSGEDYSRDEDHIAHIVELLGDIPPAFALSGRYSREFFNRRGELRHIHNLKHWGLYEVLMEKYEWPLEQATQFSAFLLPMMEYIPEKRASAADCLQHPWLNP
Sequence of Mitogen-activated protein kinase 3 (Homo sapiens) (P27361 whole entry): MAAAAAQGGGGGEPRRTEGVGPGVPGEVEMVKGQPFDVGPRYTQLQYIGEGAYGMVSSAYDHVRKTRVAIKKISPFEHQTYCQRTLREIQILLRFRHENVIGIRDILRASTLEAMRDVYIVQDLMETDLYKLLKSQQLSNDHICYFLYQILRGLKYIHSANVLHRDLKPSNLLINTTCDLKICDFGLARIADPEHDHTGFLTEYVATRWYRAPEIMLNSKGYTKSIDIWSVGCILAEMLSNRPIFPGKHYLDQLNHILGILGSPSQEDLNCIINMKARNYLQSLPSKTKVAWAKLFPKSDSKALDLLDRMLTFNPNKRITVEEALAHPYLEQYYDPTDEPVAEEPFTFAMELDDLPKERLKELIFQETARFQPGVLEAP
Sequence of Mitogen-activated protein kinase 14 (Homo sapiens) (Q16539 whole entry): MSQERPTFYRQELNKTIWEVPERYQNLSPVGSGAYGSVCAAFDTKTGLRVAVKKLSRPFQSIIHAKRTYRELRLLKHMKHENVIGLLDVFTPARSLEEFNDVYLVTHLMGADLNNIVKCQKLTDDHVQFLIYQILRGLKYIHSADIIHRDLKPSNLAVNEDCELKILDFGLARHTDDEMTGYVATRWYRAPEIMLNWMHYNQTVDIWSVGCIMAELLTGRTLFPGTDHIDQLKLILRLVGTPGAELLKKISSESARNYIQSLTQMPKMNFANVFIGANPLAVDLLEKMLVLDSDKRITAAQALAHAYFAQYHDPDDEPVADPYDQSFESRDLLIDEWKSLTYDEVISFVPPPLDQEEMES
Sequence of Mitogen-activated protein kinase 11 (Homo sapiens) (Q15759 whole entry): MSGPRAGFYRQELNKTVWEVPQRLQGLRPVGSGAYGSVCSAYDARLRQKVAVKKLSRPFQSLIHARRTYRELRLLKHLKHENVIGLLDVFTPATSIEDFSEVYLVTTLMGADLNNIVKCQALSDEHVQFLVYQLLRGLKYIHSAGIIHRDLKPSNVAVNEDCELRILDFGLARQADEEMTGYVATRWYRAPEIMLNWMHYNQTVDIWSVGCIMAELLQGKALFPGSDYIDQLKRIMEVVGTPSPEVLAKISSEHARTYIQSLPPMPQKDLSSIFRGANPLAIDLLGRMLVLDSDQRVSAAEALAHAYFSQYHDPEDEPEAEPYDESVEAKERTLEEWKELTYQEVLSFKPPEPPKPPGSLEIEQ

As for `Cc1nc(-c2ccccc2)n2nc(NCCCN3CCOCC3)ncc12`, the inhibition in assay [1] was 1.02%; in [2], -0.13%; in assay [3], -0.34%; in assay [4] it was 3.9%; in [5], 3.71%; in [6], 1.59%. Also, the inhibition in assay [7] is 2.11%; in assay [8] it was 1.83%; in assay [9], 1.77%; in assay [10], 1.57%.
Consider `COc1ccc(-c2nn3ncccc3c2-c2ccnc(Nc3cccc(C(F)(F)F)c3)n2)cc1`, for which the inhibition is 1.1% in assay [1]; -2.11% in assay [2]; -1.47% in assay [3]; 15% in [4]; 57.8% in assay [5]; 7.58% in assay [6]. Besides, the inhibition in assay [7] was determined as 24.7%; in assay [8], 2.68%; in assay [9], 1.86%; in assay [10] it was 2.04%.
For `COC(=O)c1cncc(/C=C/c2c(C)cc(O)cc2C)c1`, the inhibition amounted to 3.36% in assay [1]; 1.31% in assay [2]; 1.48% in assay [3]; 1.5% in [4]; 5.57% in assay [5]; 0.99% in assay [6]. Moreover, the inhibition was 3.92% in assay [7], 1.59% in assay [8], 4.29% in assay [9] and -1.81% in [10].
As to `NS(=O)(=O)c1cccc(Nc2cc(-c3ccc(F)cc3)n[nH]2)c1`, the inhibition was 3.77% in assay [1]; -0.26% in [2]; 3.28% in [3]; 1.56% in assay [4]; 7.1% in assay [5]; 1.06% in assay [6]. The inhibition was 5.29% in assay [7], 2.2% in assay [8], 2.89% in [9] and -0.78% in [10].
For the compound `Cc1ccc(O)cc1Nc1ccnc2ccc(S(C)(=O)=O)cc12`, the inhibition is 2.62% in assay [1]; -1.95% in assay [2]; -1.35% in assay [3]; 14% in [4]; 58.8% in [5]; 9% in assay [6]. For the same compound, the inhibition in [7] was found to be 34.2%; in assay [8], 2.61%; in assay [9] it was 6.26%; in assay [10], 0.62%.
On to `CS(=O)(=O)CCNCc1nc(-c2ccc3ncnc(Nc4ccc(OCc5cccc(C(F)(F)F)c5)cc4)c3c2)cs1`, for which the inhibition in assay [1] was 1.69%; in assay [2], 0.88%; in [3], -1.85%; in [4], 4.2%; in assay [5] it was 3.19%; in [6], 2.78%. Also, the inhibition was determined as 1.51% in [7], 1.27% in assay [8], 2.16% in assay [9] and 0.83% in assay [10].
`C[C@@H](Oc1cc(-n2cnc3ccc(OC[C@@H](O)CO)cc32)sc1C(N)=O)c1ccccc1Cl`: the inhibition was -2.21% in [1]; -1.72% in assay [2]; 0.27% in assay [3]; 2.66% in [4]; 3.54% in [5]; -1.66% in assay [6]. The inhibition was 1.86% in assay [7], -3.13% in assay [8], -2.7% in assay [9] and -0.19% in assay [10].
Turning to `CCn1c(-c2nonc2N)nc2ccc(F)cc21`, the inhibition in [1] is 7.45%; in [2], -2.41%; in [3], -1.12%; in assay [4], 5.24%; in assay [5] it was 8.37%; in assay [6], 7.69%. In addition, the inhibition in assay [7] came to 9.2%; in assay [8], 2.3%; in [9] it was 6.26%; in assay [10] it was 3.81%.
Turning to `Nc1nccc(C#Cc2cncnc2Nc2ccc(OCc3cccc(F)c3)c(Cl)c2)n1`, the inhibition in [1] was 1.04%; in assay [2], 0.77%; in [3], -0.42%; in [4], 2.98%; in [5], 7.42%; in [6], 0.46%. Moreover, the inhibition in assay [7] worked out at 4.43%; in assay [8], 1.14%; in assay [9], 4.65%; in [10], 0.02%.
As to `CCS(=O)(=O)c1ccc(OC)c(Nc2nccc(N(C)c3ccc4c(C)n[nH]c4c3)n2)c1`, the inhibition is 4.25% in [1]; -3.37% in assay [2]; -0.4% in assay [3]; 5.92% in assay [4]; 8.09% in assay [5]; 3.01% in [6]. Moreover, the inhibition in [7] was determined as 3.67%; in assay [8], 4.71%; in assay [9], 2.73%; in assay [10] it was 2.34%.
On to `CN(C)c1cc2c(Nc3ccc4c(cnn4Cc4ccccc4)c3)ncnc2cn1`, for which the inhibition was -0.93% in assay [1]; -1.42% in [2]; -0.9% in assay [3]; 5.84% in assay [4]; 8.31% in assay [5]; 2.35% in assay [6]. Also, the inhibition in assay [7] came out at 4.06%; in [8], 0.05%; in [9], 2.47%; in assay [10] it was 1.3%.
As to `CC(C)c1ccc2c(c1)NC(=O)/C2=N/Nc1ccc(S(N)(=O)=O)cc1`, the inhibition in assay [1] is -0.93%; in assay [2] it was -0.91%; in [3] it was -3.87%; in [4], 0.75%; in assay [5] it was -0.04%; in assay [6] it was -1.84%. In addition, the inhibition in assay [7] was 3.37%; in assay [8] it was -0.12%; in assay [9] it was -0.88%; in [10] it was 0.48%.
`Cc1cc(O)cc(C)c1/C=C/c1cncc(C(=O)N(C)C)c1`: the inhibition in assay [1] stood at 2.75%; in assay [2] it was 1.6%; in assay [3], 2.35%; in assay [4], 5.83%; in assay [5] it was 7.03%; in assay [6], 3.38%. Moreover, the inhibition in [7] is 8.48%; in [8], 1.6%; in [9], 3.68%; in assay [10], 4.71%.
As for `C[C@@H](Oc1cc(-n2cnc3ccc(OCC4CCN(C)CC4)cc32)sc1C(N)=O)c1ccccc1C(F)(F)F`, the inhibition is -0.11% in [1]; 0.22% in [2]; 0.15% in assay [3]; -2.1% in [4]; 1.86% in [5]; 1.51% in assay [6]. For the same compound, the inhibition was 3.33% in [7], -2.92% in assay [8], -3.87% in assay [9] and -1.88% in assay [10].
Turning to `NS(=O)(=O)c1ccc(-c2cc3ccncc3cc2OCc2ccccc2)cc1`, the inhibition in assay [1] is 3.1%; in assay [2], -2.09%; in assay [3] it was 3.53%; in assay [4], 7.07%; in [5] it was 8.35%; in [6], 2.71%. Besides, the inhibition in [7] was 6.57%; in assay [8] it was 5.51%; in assay [9], 3.8%; in assay [10], -0.17%.
On to `Cc1ccc2c(c1)/C(=N/Nc1ccc(S(N)(=O)=O)cc1)C(=O)N2`, for which the inhibition in [1] was 1.36%; in assay [2], -0.75%; in assay [3], -2.57%; in assay [4] it was 1.29%; in assay [5], 5.27%; in [6], 3.1%. The inhibition in assay [7] is 6.52%; in assay [8], -0.85%; in assay [9], 0.5%; in assay [10], 0.27%.
In the case of `O=S(=O)(CCOCc1ccc(-c2ccc3ncnc(Nc4ccc(OCc5cccc(F)c5)c(Cl)c4)c3c2)o1)c1ccccc1`, the inhibition was 1.69% in assay [1]; -0.89% in assay [2]; 1.24% in [3]; 0.07% in assay [4]; 0.7% in assay [5]; -0.78% in [6]. Also, the inhibition in assay [7] was -0.75%; in assay [8], 1.66%; in [9], 1.53%; in [10] it was 1.14%.

One may read the inhibition as the relative decrease from the control value, in per cent.
